HEK293 tox: cytotoxicity in counter-screen for GLP-1R inverse agonists; HEK293 cAMP-luciferase reporter cells, luminescence, 24 h; Potency, µM (doses to about 38.3 µM), without a hit: at the top dose activity change, negative = inhibition, usual class: inhibitors; 410,000 compounds, 0.13% hits;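 note: loss of luciferase light is scored as toxicity; potency is the fitted concentration of half-maximal effect; % is set by controls: 0 for no effect and ±100 for the full control effect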
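1536-well qHTS counterscreen of the MLSMR; 200 cells/uL, 12 h pre-incubation, 23 nL cpd, 24 h at 37 deg C 5% CO2, luciferase detection reagent, 12 min RT, luminescence. Inhibition = undesired.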
ClpP mod: qHTS Assay for Activators of ClpP; Potency, µM (doses to about 57.5 µM), inactives show at the top dose activity change, negative = active; 340,000 compounds, 1.9% hits; AID 651965, 2013; ATP-dependent Clp protease proteolytic subunit (Bacillus subtilis (strain 168)), P80244; purified B. subtilis ClpP, FRET peptide cleavage, 20 min; active = well fitted falling curve with a large enough effect; inconclusive = small, poorly fitted or top-dose-only effect; inactive = no such curve, though single readings can be large or run the other way; note: potency is the fitted concentration of half-maximal effect; the source files actives as falling curves though it sought activators and does not explain the sign; nearly all actives have a fitted effect of over 65% in size
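Buffer: 100 mM Tris/HCl pH8, 100 mM KCl, 0.05% low protease BSA, 2.5% glycerol, 0.01% Tween-20. ClpP 10 microg/mL final; 20 min RT; delta FRET normalized to ADEP and DMSO controls.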
D3 antag: antagonists of human D3 dopamine receptor. P35462. 360,000 compounds, 2.5% hits. max response, negative = inhibition, %. AID 652054. D3R cells, DiscoveRx beta-arrestin luminescence, antagonist mode; stronger effect = lower value; in the data active = max response below about -50%; inconclusive = no clear call, values can overlap the other calls; note: % is set by controls: 0 for no effect and ±100 for the full control effect
Target sequence (P35462 whole entry, looked up): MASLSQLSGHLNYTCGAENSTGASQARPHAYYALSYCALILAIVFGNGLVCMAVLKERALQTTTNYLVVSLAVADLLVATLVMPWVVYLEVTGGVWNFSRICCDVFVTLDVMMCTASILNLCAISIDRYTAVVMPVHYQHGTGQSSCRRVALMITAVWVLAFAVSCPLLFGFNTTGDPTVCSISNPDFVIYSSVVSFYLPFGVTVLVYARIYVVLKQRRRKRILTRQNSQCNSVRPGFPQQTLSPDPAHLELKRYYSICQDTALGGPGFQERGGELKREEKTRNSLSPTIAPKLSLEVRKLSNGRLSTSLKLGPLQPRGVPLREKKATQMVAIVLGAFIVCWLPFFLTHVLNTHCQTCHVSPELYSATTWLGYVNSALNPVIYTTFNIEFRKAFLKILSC
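Cells plated overnight at 1500 cells/well, then exposed to library compounds with dopamine controls for 90 minutes at 37 degrees C. DiscoveRx reagent added for 30–60 minutes at room temperature; luminescence read, quantitative HTS format.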
GLP-1R agonist: agonists of human GLP-1 receptor; P43220; HEK293 GLP-1R CRE-luciferase, luminescence, 4-6 h; cells express a hypersensitive GLP-1R form; Potency, µM (doses to about 45.6 µM), without a hit: top-dose activation, most hits filed as activators; 380,000 compounds, 0.007% hits; note: potency is the fitted concentration of half-maximal effect; % of control where 0% means no effect
D3 ag: activates the human D3 dopamine receptor. P35462. 410,000 compounds, 0.58% hits. D3R DiscoveRx beta-arrestin cells, luminescence, 90 min. max activation, %; in the data active = max activation above about 30%; note: 0% is about no effect
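Cells at 1500/well, incubated overnight, then treated with pinned compounds (dopamine as control) for 90 min at 37 degrees C. DiscoveRx reagent added for 30 - 60 minutes at room temperature; luminescence read.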
GLP-1R inv ag: inverse agonists of human GLP-1 receptor | P43220 | Potency, µM (doses to about 38.3 µM), for the others: at the highest dose activity change, negative = inhibition, usual class: inhibitors | 410,000 compounds, 1.6% hits | HEK293 GLP-1R CRE-luciferase, luminescence, 24 h; GLP-1R form is constitutively active; note: potency is the fitted concentration of half-maximal effect; % is set by controls: 0 for no effect and ±100 for the full control effect; nearly all actives have a fitted effect of over 55% in size
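Constitutively active GLP-1R drives a cAMP-responsive luciferase in stably transfected HEK293 cells; test compounds are added after overnight (12 h) attachment and left 24 hr, and signal loss in luminescence marks inhibition.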
An asterisk follows results filed as active; ? = inconclusive; . = no result given; [ ] = another dose, or the depositor's remark. An excerpt weighted towards active compounds, which were near 5.7% of everything screened. Unless noted, calls come from the whole dose curve; as a rule, active = well fitted curve in the direction sought with a large enough effect; inconclusive = small, poorly fitted or top-dose-only effect, or another doubt; inactive = no such curve, though single readings can be large; an effect the other way counts as inactive or inconclusive.

SMILES	HEK293 tox	ClpP mod	D3 antag	GLP-1R agonist	D3 ag	GLP-1R inv ag
O=S(=O)(c1ccc(OCc2nc3ccccc3s2)c(Cl)c1)N1CCOCC1	2%	0%	-76*	-10%	-13	17%
COc1ccc(CCNC(=O)Cn2c(=O)n(-c3ccc(OC)c(OC)c3)c(=O)c3ccccc32)cc1OC	-2%	?	.	0%	0	17%
Clc1ccc2nc(-c3ccc(Br)s3)cn2c1	5%	20µM*	-9	-24%	10	-25%
COC(=O)CC1(C(=O)OC)Oc2ccc(Br)cc2C(=O)N1c1cc(Cl)cc(Cl)c1 (stereo not given)	0%	.	27	9%	23	?
COc1cccc(-c2nnc(NC(=O)Cc3cccs3)s2)c1	4%	-22%	14	-17%	7	42%
CCCS(=O)(=O)N1CCCC(C(=O)NCCc2ccc(Cl)cc2)C1 (stereo not given)	-2%	0%	-63*	2%	-8	?
O=c1c(Cc2ccc(Cl)cc2)c(O)ccn1Cc1cccc(Cl)c1	-6%	-3%	0	-17%	3	?
COc1ccc(NC(=S)NC(NC(=O)/C=C/c2ccccc2)C(Cl)(Cl)Cl)cc1 (stereo not given)	-23%	0%	-69*	-49%	-7	?
COC(=O)c1sc2ccccc2c1NC(=O)c1ccc(S(=O)(=O)N2CCCCC2)cc1	1%	0%	7	2%	38*	3%
O=C(C(=O)N1CCN(c2ccc(F)cc2)CC1)c1c[nH]c2ccccc12	14%[0.307 µM]	-2%	9	-2%	-5	1%[0.307 µM]
O=[N+]([O-])c1ccccc1/C=C/CN1CCCCC1	?	1%	-71*	6%	-28	4%
Cc1cc(N(C)Cc2ccccc2)n2nc(-c3ccc(C(C)(C)C)cc3)nc2n1	-8%	-3%	.	.	8	8%
Cc1ccc(C)c(OCC(=O)NNC(=O)CCN2CCN(c3ccccc3)CC2)c1	?	-1%	-71*	2%	-6	?
Cc1ccc(S(=O)(=O)NCCCN2CCOCC2)cc1C	3%	-2%	-67*	-17%	-1	13%
Cc1ccc(S(=O)(=O)N2c3cc(C)ccc3OCC2C(C)(C)C)cc1 (stereo not given)	?	-1%	?	-11%	-9	5µM*
CC1CCc2onc(C(=O)N3CCN(c4ccccc4)CC3)c2C1 (stereo not given)	-2%	0%	.	.	-24	3%
O=S(=O)(c1ccc(Cl)s1)N1CCN(C/C=C/c2ccccc2)CC1	3%	-1%	-82*	13%	1	?
Cc1ccc(NC(=O)[C@@H](C)NC(=O)[C@@H]2Cc3ccccc3CN2)cc1	-23%	1%	-6	5%	3	9%
C#CC(C)(CC)NC(=O)c1cnn2c(C(F)F)cc(-c3ccccc3OC)nc12 (stereo not given)	66%	-24%	.	.	64*	8%
COc1cc(Cn2c3ccc(NC(=O)CCc4cccnc4)cc3c(=O)n2C)ccc1F	4%	5%	8	3%	4	-1%
COc1cc(OC)cc(C(=O)Nc2ccc(Nc3ccccc3)cc2)c1	-25%	0%	-16	14%	4	11µM*
N#Cc1cn(Cc2ccccc2)c2ccccc12	11%	-2%	0	6%	-3	11µM*
Cc1cc(Cl)ccc1NC(=S)NCc1ccccc1	-7%	-1%	-9	3%	-6	11µM*
COc1cc(C(=O)N/N=C/c2ccc(OC)c(CN3CCN(c4ccc(F)cc4)CC3)c2)ccc1O	8%	-4%	-75*	8%	-13	14%
O=C(CN1CCOCC1)Nc1cccc(C(=O)Nc2cccc(C(F)(F)F)c2)c1	?	-2%	-14	-5%	8	-23%
Cc1ccc(S(=O)(=O)N2c3ccccc3OCC2c2ccccc2)cc1 (stereo not given)	1%	1%	14	-7%	-12	?
Cc1cc([N+](=O)[O-])ccc1NC(=S)NC(=O)Cc1ccccc1	-14%	-2%	-61*	15%	-18	?

Screens from PubChem BioAssay.
